Unmarked numbers belong to inactive results. Activity calls are given as the source filed them. The call rests on the fitted dose curve; in most records, active means well fitted activation curve with a large enough effect; inconclusive means small, poorly fitted or top-dose-only effect; inactive means no such curve, though single readings can be large or run the other way.
assay: Confirmatory qHTS for Identification of Small Molecule Activators of Huntingtin-Antisense Promoter Activity; conditions: HEK293 HTT-AS promoter firefly luciferase reporter, 24 h; series mostly up to 57.5 µM; activity change, positive = activation: at the top concentration
In short: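 Activity normalized between vehicle control (0%) and zero RLU (-100%) from firefly luminescence (Dual-Glo). Compounds, up to 57.5 uM final, incubated 24 h at 37C on HEK293 reporter cells plated 24 h earlier.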
Potency means the concentration at half of the fitted maximal effect.

Structure (SMILES) | activity change, positive = activation | Potency
COC(=O)c1c(C)oc2ccc(N(C(=O)c3ccncc3)S(=O)(=O)c3cc(C)c(C)cc3C)cc12 | -93.4% | –
Cc1cc(NC(=O)c2cc(-c3ccc(Cl)cc3)on2)nn1Cc1ccc(Cl)cc1 | -13.6% | –
Cc1ccc(NC(=O)C2CCN(S(=O)(=O)c3ccc4[nH]c5c(c4c3)CCCCC5)CC2)cc1 | -23.1% | –
CC1=C(C(=O)OC2CCCC2)C(c2ccccc2Cl)CC(=O)N1 (centres undefined) | -43.8% | –
CCOc1ccccc1C(=O)Nc1ccc(-n2nncc2-c2ccccc2)cc1 | -10.4% | –
CCN1C(=O)c2ccccc2Sc2ccc(NC(=O)c3ccc(C)c(F)c3)cc21 | -22.3% | –
Cc1csc2nc(COC(=O)c3ccccc3NC(=O)c3ccccc3Cl)cc(=O)n12 | 8.8% | –
Cc1ccc(NC(=O)c2c(NC(=O)C(F)(F)F)sc3c2CCCCC3)cc1 | -93.8% | –
COc1ccc(-c2nc(CSCC(=O)NCCc3ccc(OC)c(OC)c3)c(C)o2)cc1 | -41.7% | –
COc1cc2nc(N3CCCN(C)CC3)nc(NC3CCN(Cc4ccccc4)CC3)c2cc1OC | -53.4% | –
COCCN1C(=O)c2[nH]nc(-c3ccccc3O)c2C1c1ccc(OCc2ccccc2)c(OC)c1 (centres undefined) | -22.5% | –
Cc1ccc(NC(=O)C2CCCN2S(=O)(=O)c2ccc3c(c2)CCCC(=O)N3)cc1C (centres undefined) | -73.5% | –
COc1cccc([C@@H](C)NCCCc2ccccc2Cl)c1 | -23.4% | –
COc1ccc(NC(=O)c2ccc(-c3nc(CSc4ccc(C)cc4)c(C)o3)cc2)cc1Cl | -52.9% | –
Cc1ccc(S(=O)(=O)Nc2cccc(-c3ccc(N4CCCCC4)nn3)c2)s1 | – | 1510 nM (active)
COc1ccc(C2C=C(c3ccc(Br)cc3)Nc3nnnn32)c(OC)c1 (centres undefined) | 3.76% | –
CCOc1ccc(-n2c(/C=C/c3cccc(F)c3)nc3cc(OC)c(OC)cc3c2=O)cc1 | -47.7% | –
CCN(c1ccccc1)S(=O)(=O)c1cc(C(=O)Nc2ccc(Br)cc2)ccc1F | -66.2% | –
COc1ccccc1NC(=O)CSc1oc(-c2ccccc2)nc1S(=O)(=O)c1ccccc1 | -21.1% | –
CCC(C(=O)NCc1ccc(OC)c(OC)c1)n1nc(C)c2c(C)n(-c3ccc(C)cc3)nc2c1=O (centres undefined) | -57.8% | –

Structure (SMILES) | activity change, positive = activation | Potency
O=S(=O)(NCC(c1ccco1)N1CCN(c2ccc(F)cc2)CC1)c1cc(F)ccc1F (centres undefined) | -21.2% | –
Cc1nc2cccnc2n1-c1cccc(C(=O)NCc2ccc(OC(C)C)cc2)c1 | -31% | –
COc1ccc(C2c3c(-c4c(C)cc(C)cc4O)n[nH]c3C(=O)N2Cc2ccco2)cc1 (centres undefined) | -38.1% | –
CCCS(=O)(=O)NCCc1sc2nc(-c3ccc(F)cc3)nn2c1C | -91% | –
COc1ccc(CCNC(=O)c2ccc3c(c2)N(Cc2ccc(F)cc2)CCS3)cc1OC | -33.8% | –
Cc1ccc(NC(=O)c2c(Nc3ccccc3C)sc(C(=O)c3ccccc3)c2N)cc1 | -20.9% | –
COc1ccc(N(CC(=O)N2CCN(c3cccc(C)c3C)CC2)S(=O)(=O)c2c(C)noc2C)cc1 | -28.1% | –
Cc1ccc(C(Nc2ccccn2)c2ccc3cccnc3c2O)cc1 (centres undefined) | -28% | –
Cc1cc(C)c(Cn2c3ccccc3c3cnn(CC(=O)N4CCCCC4)c(=O)c32)c(C)c1 | -20.4% | –
COc1ccc2sc(N(Cc3cccnc3)C(=O)c3ccc4c(c3)OCCO4)nc2c1 | -35.9% | –
CCOc1ccc(CNC(=O)c2ccc3nc(Cc4ccc(OC)cc4)oc3c2)cc1OC | -57.1% | –
O=C(c1cccs1)N(Cc1cccnc1)c1nc2ccc(F)cc2s1 | -81.4% | –
Cc1cccc(OCC(=O)Nc2ccc3c(c2)N(C)C(=O)c2ccccc2S3)c1 | -27.1% | –
O=C1C2=C(Nc3ccccc3SC2c2ccc(C(F)(F)F)cc2)c2ccccc21 (centres undefined) | -61.3% | –
COc1ccccc1N1CCN(C(=O)C2CCCN(S(=O)(=O)c3ccc4c(c3)oc(=O)n4C)C2)CC1 (centres undefined) | -45.3% | –
Cc1ccc(NS(=O)(=O)c2ccc(-c3cnc(C4CC4)o3)cc2)cc1N(C)C | -91.1% | –
CC1Cc2cc(S(=O)(=O)NCc3ccccc3Cl)ccc2N1C(=O)C1CCC1 (centres undefined) | -84.4% | –
Cn1c(=O)c2sccc2n2c(CCCC(=O)Nc3ccc(Oc4ccc(Cl)cc4)cc3)nnc12 | -57.8% | –
CCOc1ccc(C(NC(=O)c2cc(OC)c(OC)c(OC)c2)c2cc(Cl)c3cccnc3c2O)cc1 (centres undefined) | -41.4% | –

Reference: PubChem BioAssay AID1508622 (National Center for Advancing Translational Sciences (NCATS), 2021)
